# Sampled rows, rich in hits. Any-hit rate of the full collection: about 3.4%.
# SIRT5 inh: blocks human SIRT5 desuccinylation of peptide; hit rate 1.1% among 330,000; AID 652115; Q9NXA8; inhibition, % at 15 µM; Purified SirT5, succinyl-peptide AMC, trypsin-coupled fluorescence; in the data active = inhibition above about 15%
# Target sequence (Q9NXA8 whole entry, looked up): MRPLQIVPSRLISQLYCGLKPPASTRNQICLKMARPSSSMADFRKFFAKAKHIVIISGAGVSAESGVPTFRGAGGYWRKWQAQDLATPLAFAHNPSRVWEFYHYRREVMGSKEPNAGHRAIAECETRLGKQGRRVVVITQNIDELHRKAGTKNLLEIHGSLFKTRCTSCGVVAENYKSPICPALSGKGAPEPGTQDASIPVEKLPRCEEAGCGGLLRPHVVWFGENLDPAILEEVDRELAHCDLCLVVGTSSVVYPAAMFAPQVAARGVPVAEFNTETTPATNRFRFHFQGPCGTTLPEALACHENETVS
# PAX8 inh HTS: PAX8 transcriptional activity inhibition; RMG-I TPO-luciferase reporter, SteadyGlo, 24 h; inhibition, % at 12.6 µM; hit rate 1.2% among 360,000; AID 652154;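 active = mean replicate inhibition at least 60% with every replicate also reaching 60%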;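 note: luciferase light reporting Pax8 driven TPO promoter activity; plate controls were median of neutral control wells for no effect and mitoxantrone controls for full effect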
# EWS-Fli inh: inhibitors of EWS/Fli oncoprotein transcriptional activity. hit rate 0.67% among 350,000. AID 651661. A673 NR0B1-luciferase reporter, viability-normalised. inhibition, % at 12.6 µM;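 active = mean inhibition of at least 50% after viability correction, with every replicate also passing that limit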;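 note: firefly luciferase signal divided by Alamar Blue viability fluorescence both relative to DMSO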
# PGC1a acetyl inh: modulators of PGC1a acetylation | inhibition, % at 15.6 µM | hit rate 0.17% among 350,000 | U2OS PGC1a acetylation, AlphaScreen anti-acetyl-lysine; with virally co-expressed GCN5 acetyltransferase;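 active = every replicate shows inhibition of at least 40%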;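 note: 0% = neutral control wells and 100% = positive control wells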
# rRNA inh HTS: inhibits bacterial ribosomal RNA function over humanized ribosomes. AID 720706. GFP signal change (wild-type ribosome), % (test concentration not listed). hit rate 1.6% among 350,000. E. coli WT GFP vs humanized-ribosome RFP mutants, fluorescence, 24 h; hits give low values; DMSO median 0, no signal -100;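 active = significant combined selectivity score with lowered wild-type GFP, culture density cut under 30%, mutant RFP and density less affected; inactive = any of these conditions unmet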
# LGR2 inh: Drosophila LGR2 receptor signaling inhibition | hit rate 0.35% among 380,000 | HEK293 LGR2, CRE-luciferase, bursicon-stimulated, 4 h | inhibition, % at 9.99 µM;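 active = drop in luminescence signal, shown as inhibition above about 50% in the replicate tests, limit read from the data, passing the limit was not always enough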;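 note: agonist challenge used bursicon conditioned medium at about half maximal strength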
# An asterisk follows results filed as active; u = inconclusive; x = no result given; ! = not confirmed by another sample.
SMILES,SIRT5 inh,PAX8 inh HTS,EWS-Fli inh,PGC1a acetyl inh,rRNA inh HTS,LGR2 inh
Cc1nc([N+](=O)[O-])c(Br)n1CC(=O)c1ccc(F)cc1,0.8,11.7,15.4,2.7,-32.8*,24.3
O=C(c1ccc(Cl)cc1)C1CCCN(C(=O)c2csnn2)C1 (stereo not drawn),112.2*,15.6,3.9,-15.2,-9.7,-17.6
O=C(C[C@@H]1CC[C@@H](NC(=O)c2cccc(F)c2)[C@H](CO)O1)NCCN1CCCC1,-1.9,-10.1,-3.7,-3.2,-0.1,16.6
CN(Cc1ccccc1)C(=O)COC(=O)c1cncc(Br)c1,16.8*,-7.8,8.4,x,9.4,3.4
C[C@@H]1CN([C@H](C)CO)C(=O)c2cc(NC(=O)Nc3ccc4c(c3)OCO4)ccc2O[C@@H](C)CCCCO[C@@H]1CN(C)Cc1ccc(C(=O)O)cc1,2.7,-5.7,-8.1,-7.2,-0.4,0.1
COc1cc(/C=N/Nc2ccccn2)cc(OC)c1O,4.4,-5.5,-20.6,39.7,17.1,-29.3
C[C@H]1CCCCO[C@@H](CN(C)Cc2ccccc2)[C@@H](C)CN([C@@H](C)CO)C(=O)c2cc(NC(=O)Nc3cccc4ccccc34)ccc2O1,1.0,30.6,u,-14.6,0.8,12.3
Cc1ccc(C)c(NCC(=O)NNC(=S)Nc2ccccc2)c1,18.3*,-12.5,2.8,-3.3,-15.8,6.9
C[C@H](CO)N1C[C@H](C)[C@H](CN(C)Cc2ccccc2)Oc2cc(/C=C/c3ccccc3)ccc2S1(=O)=O,21.3*,3.9,22.3,-17.3,1.3,10.0
Cc1nc([N+](=O)[O-])c(Br)n1CC(=O)c1cccc([N+](=O)[O-])c1,4.0,22.3,21.7,-16.6,-39.1*,12.8
CCOC(=O)N1CCN(S(=O)(=O)c2ccc3c(c2)CC(C)N3C(C)=O)CC1 (stereo not drawn),-1.6,0.9,x,x,-46.2*,3.8
COc1ccc(/C=C/C(=O)Nc2ccccc2C(=O)O)cc1,6.5,-40.6,-7.1,x,-35.5*,58.9*
Cc1noc(C)c1NC(=O)N(C)C[C@H]1Oc2ncc(/C=C/c3ccccc3)cc2C(=O)N([C@@H](C)CO)C[C@@H]1C,-15.4,-6.6,-13.6,13.4,7.2,8.0
Cc1ccc(CCSc2ccc(F)cc2)cn1,-4.1,-33.1,-30.7,1.7,-21.7*,-24.8
O=C(c1ccc(NS(=O)(=O)c2ccc(F)cc2)cc1)N1CCCCC1,3.2,-10.1,2.9,x,-3.1,-9.6
C[C@H]1CN([C@@H](C)CO)S(=O)(=O)c2ccc(C3=CCCC3)cc2O[C@@H]1CN(C)C(=O)c1ccccn1,-3.2,x,-3.3,-1.1,-1.3,3.0
COc1cccc(OC)c1OCCCCCc1c(C)n[nH]c1C,x,x,x,11.3,x,6.2
COC(=O)C[C@@H]1CC[C@H]2[C@H](COc3ccc(NS(=O)(=O)c4ccccc4F)cc3C(=O)N2C)O1,x,18.6,5.1,-5.6,-2.5,9.7
CCCCCCCCN1C(=O)[C@H](CC(=O)NCC2CCCCC2)C[C@@]2(C(=O)OC)CCCCC=C12,15.5*,-2.0,0.8,x,12.6,9.7
CCc1nc2c(OCc3ccc(S(C)(=O)=O)cc3)cccn2c1N(C)C(=O)c1ccccc1F,-1.2,4.5,-4.0,45.3*,6.7,-0.7
O=C(Nc1ccccc1)C1=C[C@H](c2ccc(C(F)(F)F)cc2)C[C@H](OCCCCO)O1,-0.2,87.2*!,-88.6,2.5,-27.4,-15.4
COc1cccc(/C=N/Nc2snc(SC)c2C#N)c1,x,x,x,-3.7,x,-41.9
C[C@H](CO)N1C[C@H](C)[C@@H](CN(C)CC2CCOCC2)Oc2ncc(C#Cc3ccncc3)cc2C1=O,1.1,x,-1.5,-9.0,4.0,3.9
Cc1n[nH]c(C)c1Sc1ccccc1[N+](=O)[O-],-0.6,-13.5,3.9,2.9,-33.5*,6.5
O=C(C[n+]1cc(-c2ccc(Cl)cc2)n2c1CCCCC2)c1ccccc1,-2.3,92.6*,-22.8,x,-51.2*,-43.8
SMILES,SIRT5 inh,PAX8 inh HTS,EWS-Fli inh,PGC1a acetyl inh,rRNA inh HTS,LGR2 inh
CCOC(=O)C1NN=C(C(=O)c2ccccc2)C1c1ccccc1 (stereo not drawn),-3.3,28.5,2.4,x,-14.7,-13.3
COc1ccc(-c2cc(C(=O)Nc3cc(OC)cc(C(=O)Nc4cccc(C(F)(F)F)c4)c3)[nH]n2)cc1,-4.5,71.7*!,1.8,x,-13.7,-13.1
COCCn1nnnc1C(c1cccs1)N1CCN(c2nc3ccccc3s2)CC1 (stereo not drawn),-0.1,x,1.5,-12.1,-21.9*,-12.5
COc1ccc(C[C@H]2CCc3cnnn3COC[C@H](Cc3ccccc3)NC2=O)cc1,-5.1,-6.5,4.2,x,3.1,-35.6
CC(C)(C)c1ccc(C(=O)C2CC2)cc1,x,-1.4,-9.5,9.6,11.2,-9.2
Cn1nc(C(F)(F)F)c(-c2ccc(Br)cc2)c1NC(=O)c1cccnc1,-2.6,2.6,5.9,-33.3,-44.3*,0.8
Cc1ccc(NC(=O)C2CC(=O)N/C(=N/N=C/c3ccco3)S2)cc1C (stereo not drawn),x,117.7*,5.1,x,x,x
CC1(CCc2ccccc2)NC(=O)N(CC(=O)N2CCCCCC2)C1=O (stereo not drawn),9.1,-7.3,4.7,x,9.4,-1.9
CO[C@H]1CN(C)C(=O)c2ccc(NC(=O)CC(F)(F)F)cc2OC[C@H](C)N(C(C)=O)C[C@@H]1C,4.0,-30.9,15.6,3.3,0.8,-14.0
CCOC(=O)c1ccc(NC(=O)COc2ccccc2CNCCc2ccccc2)cc1,-1.9,8.5,19.5,6.4,-51.1,71.4*
CC(C)[C@H](CO)N(Cc1cccc(F)c1)c1nc(Nc2cccc(Cl)c2)c2ncn(C(C)C)c2n1,x,14.5,-7.7,x,9.6,x
CC(C)Cn1c(N)c(C(=O)COC(=O)c2ccccc2Cl)c(=O)n(C)c1=O,-2.5,-4.3,1.9,x,-34.9,-2.5
CCOc1ccc(N2C(=O)C3ON(c4ccccc4)C(c4ccco4)C3C2=O)cc1 (stereo not drawn),-0.6,-2.4,-26.0,x,8.5,0.4
CC(C)(C)[S@](=O)N1Cc2cc(C(=O)N3CCOCC3)nc(-c3cccc(Br)c3)c2[C@@H]1CCO,6.9,-12.4,-6.8,x,-1.0,1.7
Nc1nccc(-c2ccc(-n3cnc4ccccc43)cc2)n1,20.6*,-119.1,-50.5,u,-4.3,-18.9
O=C(NC[C@@H]1CC[C@H]2[C@H](CN2Cc2cc(-c3ccccc3)on2)O1)c1ccc2c(c1)OCO2,x,39.2,-3.2,-25.1,x,x
O=C(c1ccc(-c2ccccc2)c(F)c1)C1CCCN(CCCn2cccn2)C1 (stereo not drawn),-0.5,32.1,25.8,6.5,-22.2*,1.9
